In the library only some 10% were active in any assay of this set; here they are far more common.
Pf growth 96h: P. falciparum growth inhibition at 96 hour, primary screen for plastid delayed-death inhibitors | P. falciparum luciferase reporter growth, 96 h | Potency, µM (top dose mostly 28.7 µM), for the others: at the highest dose activity change, negative = inhibition, actives largely listed as inhibitors | actives 6.9% (n = 320,000); active = well fitted inhibition curve with a large enough effect; inconclusive = small, poorly fitted or top-dose-only effect, or another doubt; inactive = no such curve, though single readings can be large or run the other way; also: % is scaled to controls: 0 for no effect and ±100 for the full control effect
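Erythrocytes infected with luciferase-expressing P. falciparum were dispensed at 2% hematocrit and 0.05% parasitemia (final), then incubated with compounds 96 hours at 37 C in 5% CO2. Luminescence after detection reagent addition reported growth.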
Pf growth 48h: inhibits P. falciparum growth in the first generation, 48 h | P. falciparum luciferase growth in erythrocytes, 48 h | Potency, µM (highest dose often 28.7 µM), without a hit: at the top dose activity change, negative = inhibition, usual class: inhibitors | actives 5.9% (n = 310,000); active = well fitted inhibition curve with a large enough effect; inconclusive = small, poorly fitted or top-dose-only effect, or another doubt; inactive = no such curve, though single readings can be large or run the other way; also: % is scaled to controls: 0 for no effect and ±100 for the full control effect
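Here the parasites carry a stable luciferase gene and grow inside erythrocytes in Albumax-based RPMI medium with compound for one erythrocytic cycle. Activity is scored as loss of luminescent signal.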
NS1 function inh: inhibitors of influenza NS1 protein function. AID 2326. Potency, µM (highest dose often 46.1 µM), for inactives: at the top dose activity, positive = more growth. actives 0.4% (n = 270,000); also: actives are rising curves; nearly all actives have a fitted effect of over 50% in size
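Read-out: OD600 growth recovery of NS1-expressing budding yeast. Cells grown overnight at 30C in -URA glucose medium, washed, resuspended and diluted 1:100 in 2% galactose assay medium, pH 6.0. Same strain lacking NS1 served as positive control.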
SARS PLP yeast: inhibitors of SARS-CoV papain-like protease in yeast; S. cerevisiae expressing SARS-CoV PLpro, growth rescue; Potency, µM (series often up to 32.9 µM), without a hit: at the top dose activity, positive = growth rescue, hits mostly activators; actives 0.19% (n = 330,000); also: 0% is about no effect; nearly all actives have a fitted effect of over 55% in size
* hit, by the source's call; ? = inconclusive; nt = not tested or not shown. Unless noted, calls follow the shape of the full dose curve. Potency is read from the fitted curve at half-maximal effect.

SMILES	Pf growth 96h	Pf growth 48h	NS1 function inh	SARS PLP yeast
Cc1ccc2c(c1)CCCN2CC(=O)Nc1cc(S(=O)(=O)N2CCCC2)ccc1Cl	4.65µM*	10.4µM*	nt	2.3%
O=S(=O)(NCc1ccccn1)c1ccc(Cl)c(C(F)(F)F)c1	12.7%	228.1%	13.9%	1.3%
CC(=O)CCc1c[nH]c2c(C(=O)O)cccc12	11.7µM*	22.3%	?	-2.1%
CCCOc1ccc(N2C(=O)CC(NCc3cccs3)C2=O)cc1 (stereo not drawn)	5.22µM*	-0.8%	-6.1%	-20.6%
COc1ccc(C(=O)C2CCCN(Cc3ccc(Sc4nncn4C)o3)C2)cc1F (stereo not drawn)	3.2%	-12.8%	4.3%	1.1%
O=C(CC(Cc1ccccc1)C(=O)O)Nc1ccc(F)cc1 (stereo not drawn)	2.33µM*	-16.1%	-2.4%	7.9%
Cc1ccc(NC(=O)c2nnn(-c3cccc(C(F)(F)F)c3)c2N)cc1	11.7µM*	21.6%	nt	2.2%
CN(C)S(=O)(=O)c1ccc(C(=O)Nc2ccc3nc(N4CCOCC4)sc3c2)cc1	nt	nt	nt	0.1%
Cc1cccc(NC(=O)COC(=O)CCc2c[nH]c3ccccc23)c1C	?	13.1µM*	nt	-3.2%
COc1ccc(NS(=O)(=O)c2cccc(C(=O)NCC3(N(C)C)CCCCC3)c2)cc1	?	44.0%	nt	-8.8%
Cc1ccc(-c2nc3c(c(=O)c4ccccc4n3C)c(=O)n2-c2ccc(F)cc2)cc1	-25.0%	8.28µM*	-1.0%	0.2%
CCCSc1nnc(Sc2nnnn2-c2ccccc2)s1	nt	13.1µM*	-47.5%	-11.4%
Cc1ccc(N2C(=O)NC(NC(=O)C(C)(C)C)(C(F)(F)F)C2=O)cc1 (stereo not drawn)	-1.2%	2.0%	10.8%	8.4%
Cc1cc(OC(C)C(=O)NCC2CCCO2)cc(C)c1Cl (stereo not drawn)	5.22µM*	3.9%	-18.5%	1.5%
Cc1ccc(Nc2nnc(SCC(=O)c3ccc(O)cc3O)s2)cc1	2.08µM*	?	?	1.9%
Cc1cc2oc(=O)cc(C)c2cc1NC(=O)CCl	4.65µM*	?	6.6%	17.5%
N#CC(C#N)=C1NC2(CCCC2)Cc2ccccc21	3.29µM*	?	-2.7%	9.9%
COc1cc(NC(=O)NCC2CCN(Cc3ccccc3C)CC2)cc(OC)c1OC	37.8%	-2.2%	-1.9%	-1.0%
COc1ccc(OC)c(NC(=O)CC2SC(=Nc3ccc(F)cc3)N(CCC3=CCCCC3)C2=O)c1 (stereo not drawn)	4.15µM*	?	14.7%	11.1%
COCCn1c(C2CCCCC2)nc2sc3ccccc3c(=O)c2c1=O	0.0%	1.47µM*	-34.0%	17.0%
Cc1ccccc1NC(=S)NCc1ccco1	0.329µM*	8.3%	0.5%	-2.7%
O=C(NCCc1nnc2ccc(SCC(=O)N3CCCC3)nn12)c1ccc(F)cc1	?	-11.3%	-4.9%	3.6%
CC(C)CC1Nc2ncnc(N3CCOCC3)c2N(Cc2ccccc2)C1=O (stereo not drawn)	nt	nt	nt	-19.9%
CCCNC(=O)CCn1cc(-c2ccc(OC)cc2)nc1-c1ccncc1	85.2%	24.9%	-0.7%	0.5%
S=C(NCc1ccccc1)NCc1cccc(CNC(=S)NCc2ccccc2)c1	0.1%	-11.5%	-4.9%	?
SMILES	Pf growth 96h	Pf growth 48h	NS1 function inh	SARS PLP yeast
COCCCN=C1NN=C(c2cc(C)n(Cc3ccccc3Cl)c2C)CS1	?	?	nt	0.4%
CCOC(=O)N1CCN(C(=O)c2ccc(CS(=O)(=O)c3ccccc3OC)o2)CC1	?	1.1%	18.3%	0.7%
NC(CC(=O)O)c1ccc(Br)cc1 (stereo not drawn)	9.28µM*	3.0%	8.7%	-3.9%
O=C(CN1CCC(n2nnc3cc(F)ccc32)CC1)N1CCc2ccccc2C1	4.8%	8.28µM*	-10.0%	-0.9%
COc1ccccc1/C=C(/NC(=O)c1ccccc1)C(=O)NCCN1CCOCC1	2.8%	-27.8%	9.0%	1.1%
CC(=O)N1CCN(C(=O)c2cc(=O)c3ccccc3o2)CC1	16.5%	11.8%	2.1%	-2.0%
CC(=O)NCC1CCCN(Cc2cn(-c3ccccc3)nc2-c2ccc3c(c2)OCO3)C1 (stereo not drawn)	13.1µM*	-29.6%	-4.2%	0.7%
CCCCN(CC)CCNS(=O)(=O)c1cccc2cccnc12	nt	nt	-1.3%	nt
O=C(CN1CCCc2ccccc21)Nc1cccc(S(=O)(=O)N2CCOCC2)c1	?	?	nt	2.1%
N#CC1(NC(=O)COC(=O)c2cc(=O)[nH]c3ccccc23)CCCCC1	15.2%	?	nt	1.5%

Screening results from PubChem BioAssay.
